High-throughput results (PubChem BioAssay)
Hits are enriched below; roughly 12% of the tested compounds scored in any of these assays.
Cav32 inh: blocks human Cav3.2 T-type calcium channel. O95180. Cav3.2-expressing cells, Fluo-4 calcium fluorescence FDSS; hits give low values. B-score at 10 µM. hit rate 4% among 100,000. AID 449739;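 active = single-dose well whose peak fluorescence ratio is a statistical outlier from its plate by either plate-standardised score or position-corrected B-score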
PostGolgi ctrl: yeast control strain growth, post-Golgi counter-screen. inhibition, % at 10 µM. AID 738. efflux-deficient yeast background strain, growth absorbance A615, 16 h. hit rate 5% among 98,000
PLAP activator: activates human placental alkaline phosphatase; P05187; purified PLAP enzyme, luminescent substrate read-out; hits give high values; activation fold at 20 µM; hit rate 1.2% among 96,000; AID 696; in the data active = activation fold above about 2
hDAT+cocaine: changed human dopamine transporter uptake under cocaine IC80; Q01959; LLC-PK1 hDAT cells, [14C]-dopamine uptake with cocaine IC80; actives deviate in either direction; B-score at 10 µM; hit rate 1.3% among 110,000; AID 449768;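 active = Z score or B-score, a plate-position-corrected score, falls beyond the plate's 99.7% confidence bounds, in either direction; inactive = both scores lie inside the 99.7% bounds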;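 note: scored against the spread of the other compound wells on the same plate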
Target sequence (Q01959 whole entry, looked up): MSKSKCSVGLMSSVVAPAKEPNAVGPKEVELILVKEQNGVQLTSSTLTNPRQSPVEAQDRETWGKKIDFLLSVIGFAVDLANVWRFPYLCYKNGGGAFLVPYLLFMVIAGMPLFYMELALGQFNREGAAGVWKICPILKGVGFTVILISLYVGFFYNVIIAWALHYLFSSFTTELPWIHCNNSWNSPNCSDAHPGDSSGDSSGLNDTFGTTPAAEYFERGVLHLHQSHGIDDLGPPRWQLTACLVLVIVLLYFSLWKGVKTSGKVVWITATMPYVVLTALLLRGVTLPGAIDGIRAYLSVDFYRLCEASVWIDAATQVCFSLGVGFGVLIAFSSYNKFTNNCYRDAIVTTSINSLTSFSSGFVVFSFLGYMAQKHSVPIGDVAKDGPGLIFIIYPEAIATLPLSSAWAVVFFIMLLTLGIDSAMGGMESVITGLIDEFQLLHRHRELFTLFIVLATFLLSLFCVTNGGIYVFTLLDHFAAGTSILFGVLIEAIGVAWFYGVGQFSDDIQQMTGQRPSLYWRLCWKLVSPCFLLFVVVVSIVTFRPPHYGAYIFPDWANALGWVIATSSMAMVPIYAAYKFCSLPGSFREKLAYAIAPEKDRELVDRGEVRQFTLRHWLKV
PostGolgi yeast: growth inhibition of a yeast mutant, post-Golgi transport screen | post-Golgi transport phenotypic cell assay | inhibition, % at 10 µM | hit rate 0.9% among 98,000;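 note: yeast cells grown in 1536-well plates; yeast grown about 18 h at 30C before absorbance read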
D1 mod: allosterically modulates the human D1 dopamine receptor | P21728 | HEK293 D1, CRE-luciferase, dopamine EC30 potentiation; actives deviate in either direction | B-score at 10 µM | hit rate 5.9% among 58,000;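 active = luminescence count or its row- and column-corrected plate score outside the 99.7% band of the plate's sample wells, on either side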
* hit, by the source's call; . = not tested or not shown. Cut-off read from the data, not from the text of the source, unless noted: active = inhibition above about 30%; inactive = the rest.

SMILES	Cav32 inh	PostGolgi ctrl	PLAP activator	hDAT+cocaine	PostGolgi yeast	D1 mod
O=C(NCc1ccc(Cl)cc1)C(=O)NCC1OCCN1S(=O)(=O)c1ccc2c(c1)OCCO2 (stereo not drawn)	-5.1*	.	.	-0.059	.	.
O=C1CCCc2ccccc2N1Cc1ccc(Cl)cc1Cl	-3.7	31*	1.4	-0.66	7	.
CCOC(=O)c1[nH]c2ccc(OC)cc2c1NC(C)=O	-0.092	7	1	-1.2	-12	-0.25
C=CCn1cnc2c(c1=O)c1nc3ccccc3nc1n2-c1ccc(Cl)cc1	.	.	.	.	.	2.2
O=C(Nc1nc(-c2ccccc2)cs1)C1CCCCN1S(=O)(=O)c1ccccc1 (stereo not drawn)	-1.8	35*	0.9	-0.74	-7	-0.95
CCOC(=O)c1sc(Nc2ccccc2)nc1C	-0.97	11	0.9	1.5	5	.
CC(=O)c1ccc(N(C(=O)Cc2c[nH]c3ccccc23)C(C(=O)NC2CCCCC2)c2cccs2)cc1 (stereo not drawn)	.	-3	1.2	0.17	2	.
CCc1ccc(/C=N/NC(=O)c2cc(C3CC3)nc3ccc(Br)cc23)s1	-5.2*	13	1.5	0.76	-5	.
CN=c1scc(C)n1/N=C/c1ccc2c(c1)OCO2	-4*	-5	0.8	-0.77	-7	-3.2*
O=S(=O)(NCCCN1CCN(c2ccccc2F)CC1)c1cccc2cccnc12	-0.33	-4	1.5	1.7	3	-2.9*
Cc1nn(-c2ccccc2)c2sc(C(=O)OCC(=O)N3CCCCC3)cc12	0.29	.	1	-0.12	.	0.93
Cc1ccccc1NC(=O)c1ccc(CN2CCC(Cc3ccccc3)CC2)cc1	-7.1*	2	1.5	-3.7*	13	.
COc1ccc(OC)c(-c2cc(C(=O)N3CCN(c4ccccc4)CC3)no2)c1	-2.2	33*	1.5	-0.61	-8	0.4
O=C(C1CCN(S(=O)(=O)N2CCCC2)CC1)N1CCCCC1	1.4	14	1	0.52	16	.
O=C1N=C(N2CCN(c3cccc4ccccc34)CC2)S/C1=C/c1cccs1	-1.9	37*	1.2	0.83	-5	.
CCCN1C(=O)/C(=C/c2ccco2)SC1=Nc1ccc(OC)cc1	0.078	6	1.1	0.72	-5	.
CN1C(=O)CC(C(=O)O)SC1=Nc1cccc(C(F)(F)F)c1 (stereo not drawn)	0.062	-1	.	0.12	-4	0.15
Cc1ccc(OCCSCc2nc3ccccc3[nH]2)cc1	-5.5*	1	1	1.2	-8	.
Cc1ccc(-c2nn(-c3ccccc3)c3[nH]c(=O)c(CNCCN(C)C)cc23)cc1	.	.	2.7*	.	.	0.62
CCC(C)c1ccc(NC(=S)NCc2cccs2)cc1 (stereo not drawn)	-3.2*	7	0.9	1.2	-10	.
Cc1cc(C)nc(Sc2nc(Cl)nc(N(c3ccccc3)c3ccccc3)n2)n1	3.5	-2	1.8	0.31	0	.
CCNc1nc(NCC)nc(-n2nc(C)cc2C)n1	0.082	20	1.2	-0.26	5	2.5
Cc1ccccc1C(=O)N1CCN(c2ccc(NC(=O)CSc3ccc(Cl)cc3)cc2)CC1	-2.2	53*	1.3	0.73	79*	.
c1coc(-c2nc3nc4ccccc4nc3n2-c2ccc3c(c2)OCCO3)c1	-0.85	12	1.1	0.46	-2	.
COc1ccc(NC(=O)C(=O)N/N=C/c2cc(C)n(-c3cccc(Cl)c3Cl)c2C)c(OC)c1	-3.3	4	2*	0.58	3	.
SMILES	Cav32 inh	PostGolgi ctrl	PLAP activator	hDAT+cocaine	PostGolgi yeast	D1 mod
CC(=O)Nc1ccc(SCC(=O)c2cc(C)n(Cc3cccs3)c2C)cc1	-0.28	-3	1.1	0.024	-5	0.06
C/C(=N\Nc1cc(Cl)nc(C)n1)c1ccc(C)cc1	-1.5	.	.	0.0037	.	.
CC(=O)c1c(C(C)=O)c(C)n(NC(=O)c2ccc(Cl)cc2)c1C	1.9	23	1.2	1.3	31*	.
CN1CCN(c2ccc([N+](=O)[O-])cc2NC(=O)c2ccccc2)CC1	0.15	0	0.9	-0.55	-8	.
Cc1ccccc1Cn1c(Cc2ccccc2)nc2ccccc21	-5.5*	34*	1.1	1.9	-12	.
CCn1nnnc1SCC(=O)NCc1ccco1	.	7	1	-8.8*	3	-0.1
O=C(COc1ccccc1)NNC(=S)NC(=O)c1ccc(Cl)cc1Cl	-4.1*	.	.	0.95	.	.
COc1ccc(OC)c(NC2=NC3(CCCCC3)N=C(N)N2)c1	0.73	8	1.1	0.069	9	-5.2*
Cc1ccc(C(=O)CN2/C(=C(\O)c3ccccc3)C(=O)c3ccccc3S2(=O)=O)c(C)c1	-5.9*	21	1.1	1.2	-7	.
CC(=O)NC(CCS(C)(=O)=O)C(=O)Nc1ccccc1Cl (stereo not drawn)	.	0	1.2	-0.33	3	0.41
CC1CCc2cc(F)cc3c(O)c(C(=O)Nc4cnccn4)c(=O)n1c23 (stereo not drawn)	.	.	.	.	.	-0.66
COCc1cc(C)nc(OCC(=O)N/N=C/c2cc(C)n(-c3c(C)cccc3C)c2C)c1C#N	-4.4*	10	1.9	-0.079	1	.
O=C(On1c(-c2ccccc2)nc2ccccc2c1=O)c1ccco1	0.14	12	0.9	0.58	20	-3.4*
COc1ccc(CC(=O)Nc2c3c(nn2-c2cccc(Cl)c2)CS(=O)(=O)C3)cc1	-0.88	34*	0.9	0.26	-2	0.4
Cc1cccc2cc(C#N)c(NCCNC(=O)NC3CCCCC3)nc12	-0.14	4	1	-0.09	10	0.37
CCCCOc1ccc(Cl)cc1CSc1nnc(C)n1N	-0.37	1	0.9	-0.9	5	0.52
CS(=O)(=O)N1CCN(c2ccccc2NC(=O)CSc2ccc(Cl)cc2)CC1	-4*	10	1.5	0.026	-2	0.19
O=C(CSc1ncccc1C(=O)O)c1ccccc1	-0.025	8	1.1	0.74	1	0.38
COC(=O)c1cc(COc2ccc3c(c2)oc(=O)c2ccccc23)c(C)o1	-0.43	4	0.8	0.022	-1	.
COCCNC(=O)c1cc2c(-c3ccc(Cl)cc3)nn(C)c2s1	1.1	16	1.4	0.29	8	.
Cc1cc(C(=O)CSc2nnc(-c3cccs3)o2)c(C)n1-c1ccccc1	-5.1*	20	1.4	0.4	-2	-3.6*
CN(Cc1ccccc1)C(NC(=O)c1ccccc1)C(Cl)(Cl)Cl (stereo not drawn)	-5.7*	35*	0.7	-0.68	9	.
Cc1nnc(NC(=O)c2c(-c3ccccc3)noc2C)s1	-0.11	0	1.1	-0.61	-26	.
